RORgamma inh = inhibitors of mouse ROR gamma transcriptional activity; Drosophila S2 Gal4-RORgamma UAS-luciferase reporter, 20 h; Potency, µM (doses to about 53.6 µM), inactives show top-dose activity change, negative = inhibition, usual class: inhibitors; 310,000 tested, 5.4% active; AID 2551; further: nearly all actives have a fitted effect of over 60% in size
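Read-out: Photinus luciferase luminescence; inhibitors lower reporter signal. Insect Schneider cells with Gal4-ROR gamma fusion under metallothionein promoter, UAS reporter; 700 uM final copper sulfate induction, 20 hr, ambient temperature.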
TDP1 block = inhibitors of human tyrosyl-DNA phosphodiesterase TDP1. Q9NUW8. Potency, µM (top dose mostly 130 µM), for inactives: at the highest dose activity change, negative = inhibition, usual class: inhibitors. recombinant TDP1, AlphaScreen DNA substrate cleavage. 350,000 tested, 0.28% active; further: nearly all actives have a fitted effect of over 40% in size
Target sequence (Q9NUW8 whole entry, looked up): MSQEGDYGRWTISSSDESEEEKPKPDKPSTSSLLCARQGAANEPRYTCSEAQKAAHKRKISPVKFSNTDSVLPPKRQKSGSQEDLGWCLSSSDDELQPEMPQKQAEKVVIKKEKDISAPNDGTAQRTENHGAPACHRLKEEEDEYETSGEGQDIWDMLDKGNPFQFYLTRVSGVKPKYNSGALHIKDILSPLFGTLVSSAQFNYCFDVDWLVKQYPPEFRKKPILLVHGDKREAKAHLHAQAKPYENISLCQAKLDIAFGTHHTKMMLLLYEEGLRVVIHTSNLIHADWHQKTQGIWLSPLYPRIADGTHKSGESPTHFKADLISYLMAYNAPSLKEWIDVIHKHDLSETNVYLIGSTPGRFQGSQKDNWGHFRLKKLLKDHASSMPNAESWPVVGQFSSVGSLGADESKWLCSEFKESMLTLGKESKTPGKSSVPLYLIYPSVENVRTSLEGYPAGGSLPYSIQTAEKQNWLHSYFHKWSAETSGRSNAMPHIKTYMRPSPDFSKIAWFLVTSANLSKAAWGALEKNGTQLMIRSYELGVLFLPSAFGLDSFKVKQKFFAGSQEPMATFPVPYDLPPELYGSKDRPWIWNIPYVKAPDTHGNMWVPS
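Recombinant E. coli-expressed Tdp1 (1 nM) preincubated with compound 15 min at RT, then 5'-biotin/3'-phosphotyrosine-FITC DNA substrate (15 nM) added for 5 min. AlphaScreen beads (10 ug/ml) added, 10 min RT; tyrosine-FITC cleavage read as signal loss.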
Gal4-VP16 FLuc = counter-screen for ROR gamma inhibitors: Gal4-VP16 reporter | Drosophila S2 Gal4-VP16 UAS-luciferase, luminescence, 20 h | Potency, µM (series often up to 53.6 µM), without a hit: at the top dose activity, negative = inhibition, actives largely listed as inhibitors | 310,000 tested, 3.5% active;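 further: Gal4-VP16 expression switched on by copper sulfate through the metallothionein promoter; nearly all actives have a fitted effect of over 50% in size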
TDP1 cell CPT = growth inhibition of DT40 Tdp1-/-;hTDP1 cells with camptothecin (screen for TDP1 inhibitors). chicken DT40 Tdp1-/-;hTDP1 cells + 20 nM CPT, ATP luminescence, 48 h. Potency, µM (titrated, usually from 46.2 µM), without a hit: top-dose activity change, negative = growth inhibition, usual class: inhibitors. 420,000 tested, 12% active. AID 686979; further: nearly all actives have a fitted effect of over 55% in size
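Chicken DT40 Tdp1-/- cells stably complemented with human TDP1 were seeded at 400 cells/well in medium containing 20 nM camptothecin, exposed to pin-transferred compounds, and grown at 37 °C for at least 48 hr. Viability was read as ATP luminescence.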
TDP1 cell noCPT = qHTS for Inhibitors of human tyrosyl-DNA phosphodiesterase 1 (TDP1): qHTS in cells in absence of CPT | DT40 Tdp1-/- hTDP1 cells, no CPT, ATP luminescence, 48 h | Potency, µM (top dose mostly 46.2 µM), for the others: at the highest dose activity change, negative = growth inhibition, hits mostly inhibitors | 420,000 tested, 15% active; further: nearly all actives have a fitted effect of over 55% in size
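Growth of hTDP1-complemented DT40 Tdp1-knockout cells is measured by ATP luminescence after at least 48 hr compound exposure at 37 °C, with DMSO substituting for the 20 nM CPT used in the parallel screen.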
* hit, by the source's call; ? = inconclusive; / = no result shown; [ ] = dose if it differs, or a comment. Shown are actives, neighbours in structure and some others; about 19% of the full set was active somewhere. The call rests on the fitted dose curve; in most records, active means well fitted curve in the direction sought with a large enough effect; inconclusive means small, poorly fitted or top-dose-only effect, or another doubt; inactive means no such curve, though single readings can be large; an effect the other way counts as inactive or inconclusive. On the % scale 0 is the no-effect control and ±100 the full control effect; potency means the concentration at half of the fitted maximal effect.

SMILES | RORgamma inh | TDP1 block | Gal4-VP16 FLuc | TDP1 cell CPT | TDP1 cell noCPT
Cc1cccc(NC(=O)Cn2c(=O)n(Cc3ccccc3)c(=O)c3oc4ccccc4c32)c1C | / | 2.6% | / | 4.61µM* | 3.26µM*
CC(=O)c1ccc(OCC(O)COc2ccc(C(C)=O)cc2)cc1 | 6.0% | 5.8% | 0.8% | -22.8% | -26.4%
CCc1c(C)sc(NC(=S)N2CC(C)OC(C)C2)c1C(=O)OC (configuration not stated) | 7.08µM* | 3.6% | -15.5% | 0.8% | ?
Cc1c(NC(=O)c2ccc(N3CCCC3)c([N+](=O)[O-])c2)cccc1-c1nc2ccccc2s1 | ? | 5.3% | 1.0%[0.365 µM] | -21.5% | ?
Cc1ccc(NC(=O)CN2C(=O)C3(SCC(=O)N3c3cccc(Cl)c3)c3ccccc32)cc1C (configuration not stated) | / | 0.0% | / | ? | ?
Cc1[nH]n2c(=O)c3c(nc2c1-c1ccc(Cl)cc1)CCC3 | 2.24µM* | 3.3% | ? | 11.6µM* | 20.6µM*
CC(C)(C)C(=O)NNC(=O)CCCOc1ccc(Cl)cc1Cl | 0.3% | 0.0% | -7.8% | -21.9% | -2.0%
Cc1nc(CN(C)C(=O)c2cc(COc3ccc4ncccc4c3)on2)cs1 | ? | -10.1% | 6.31µM* | 5.8µM* | 5.8µM*
O=C(OCC(=O)c1ccco1)c1ccc2ncsc2c1 | 36.7% | 0.0% | 12.0% | 0.5% | -8.9%
CCc1ccc(NC(=O)C2=CC(c3ccc(OC)c(OC)c3)=NS(=O)(=O)N2C)cc1 | ? | / | -24.6% | 11.6µM* | 18.4µM*
CCN(C(=O)CSc1nnc(-c2cccs2)n1N)c1c(N)n(Cc2ccccc2)c(=O)[nH]c1=O | / | / | / | 8.5% | 10.5%
C=C(C)CN(Cc1ccccc1)C(=S)Nc1ccccc1 | ? | 1.0% | ? | 18.1% | -13.2%
COc1ccc(S(=O)(=O)N(CC(=O)NCc2cccnc2)Cc2ccccc2)cc1 | 13.8% | 1.2% | 5.6% | 14.9% | -1.9%
Cc1cc(C)cc(NC(=S)N2CCN(c3ccc(F)cc3)CC2)c1 | 7.08µM* | 4.7% | -25.2% | -19.6% | -9.4%
COc1ccc(Br)cc1CC1C(=O)Nc2ccccc21 (configuration not stated) | / | 4.7% | / | 8.2µM* | 7.31µM*
Cc1ccc(-c2nc3scc(CCNS(=O)(=O)c4ccc(F)c(C)c4)n3n2)cc1 | / | 2.6% | / | ? | 20.6µM*
CN(C)S(=O)(=O)c1ccc(Cl)c(C(=O)Nc2cccc([N+](=O)[O-])c2)c1 | -2.8% | -5.5% | 5.2% | 18.4µM* | 20.6µM*
COc1cccc(C(C(=O)NC2CCCCC2)N(Cc2ccco2)C(=O)c2ccccn2)c1 (configuration not stated) | -2.0% | / | -0.1% | 2.6% | ?
CCn1nnc2cc(C(=O)Nc3ccc(Br)cc3F)ccc21 | / | -7.9% | / | 4.3% | -19.2%
CCCCCC(=O)/C=C/[C@H]1[C@H](O)CC(=O)[C@@H]1C/C=C\CCCC(=O)O | ? | 1.2% | -6.5% | / | /
O=C(CSc1ncn[nH]1)NN(c1ccccc1)c1ccccc1 | 15.9% | 3.4% | -7.7% | -5.7% | -11.3%
O=C(CSc1nc2ncc(Br)cc2[nH]1)c1ccc([N+](=O)[O-])cc1 | -79.8% | 5.7% | -85.4% | 18.4µM* | ?
CCCCCCN1C[C@H](n2cc(-c3ccc(F)cc3)nn2)[C@@H](O)C[C@@H]1c1ccc(C)cc1 | / | / | / | 13µM* | 13µM*
Cc1ccccc1CN1C(=O)C(O)(CC(=O)c2cccc(Br)c2)c2ccccc21 (configuration not stated) | / | 1.3%[12.3 µM] | / | -81.3% | 5.17µM*
COc1ccc(C(=O)NCCCc2ccccc2)cc1 | / | / | / | -1.3% | -18.7%
SMILES | RORgamma inh | TDP1 block | Gal4-VP16 FLuc | TDP1 cell CPT | TDP1 cell noCPT
Cc1ccc(S(=O)(=O)NC(=O)C2(C)CCN2C(=O)Cc2ccc(-c3ccccc3)cc2)cc1 (configuration not stated) | / | / | / | 11.6% | 2.0%
COc1ccc(NC(=O)CN(C)C(=O)Cc2ccsc2)cc1 | 27.2% | 0.6% | 7.1% | -13.0% | -2.3%
O=c1c2cc(-c3ccccc3)sc2nc2n1CCC2 | -29.1% | -2.7% | -25.4% | / | /
Cc1ccc2oc(=O)n(CCCOc3ccccc3)c2c1 | -11.3% | -5.7% | 23.6% | -16.6% | -0.4%
O=C(CN1CCCCC1)Nc1ccccc1-c1ccccc1 | 6.8% | -4.5% | -0.1% | ? | ?
Cc1ccc(C2/C(=C(/O)c3ccc4c(c3)CC(C)O4)C(=O)C(=O)N2CCCn2ccnc2)cc1 (configuration not stated) | 22.6% | 6.9% | -12.5% | -5.0% | -10.3%

Assay outcomes from PubChem BioAssay.
